Results on 7 sequences are retold here after the supplement of paper PMC6555819.

Holding throughout (assay): PBM binding z-score (relative to random genomic background probes); higher = stronger binding; sequences stand for … in GC…GCGATTGACAGCGTAGAATGAAGG
For test [1], the system named is FXR:RXRa (NR concentration 270 nM, RXRa partner concentration 90 nM). In outline:
(§1)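 Binding z-scores take random background probes as their reference. They come from custom Agilent 4×180K protein-binding microarrays incubated 1 h with ligand-free nuclear receptor dimers, with antibodies against each partner (one per run) detecting binding. Scanned fluorescence was regression-normalized.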

The subject of test [2] is LXRa:RXRa (NR concentration 270 nM, RXRa partner concentration 90 nM). Summed up:
as §1

The test system of test [3] is LXRa homodimer (NR concentration 270 nM). Summed up:
as §1

Test [4] has as its system LXRb:RXRa (NR concentration 270 nM, RXRa partner concentration 90 nM). Summed up: as §1
In test [5] the test system is LXRb homodimer (NR concentration 270 nM). Summed up:
as §1

The test system of test [6] is PPARa:RXRa (NR concentration 270 nM, RXRa partner concentration 90 nM). In outline: as §1
For test [7], the system named is PPARg:RXRa (NR concentration 180 nM, RXRa partner concentration 90 nM). In outline: as §1
Test [8] concerns PPARg:RXRa 270nM:90nM, anti-RXR (NR concentration 270 nM, RXRa partner concentration 90 nM). Summed up:
as §1

In test [9] the test system is PPARg:RXRa 30nM:10nM, anti-RXR (NR concentration 30 nM, RXRa partner concentration 10 nM). In outline: as §1
Test [10] relates to PPARg:RXRa 90nM:30nM, anti-RXR (NR concentration 90 nM, RXRa partner concentration 30 nM). In outline: as §1
Test [11] deals with PPARg:RXRa DBDmut IVT, anti-RXR (DBD mutation: RXRa K156A/R161A, NR concentration 270 nM, RXRa partner concentration 90 nM). In outline:
as §1

The subject of test [12] is PPARg:RXRa IVT, anti-PPARg (NR concentration 270 nM, RXRa partner concentration 90 nM). In outline: as §1
The test system of test [13] is PPARg DBDmut:RXRa IVT, anti-PPARg (DBD mutation: PPARg1 K132A/R137A, NR concentration 270 nM, RXRa partner concentration 90 nM). Summed up:
as §1

The subject of test [14] is PPARg DBDmut IVT, anti-PPARg (DBD mutation: PPARg1 K132A/R137A, NR concentration 270 nM). Summed up: as §1
The subject of test [15] is PPARg homodimer (NR concentration 180 nM). In outline: as §1
Test [16] concerns PXR:RXRa (NR concentration 270 nM, RXRa partner concentration 90 nM). In outline:
as §1

Test [17] concerns PXR homodimer (NR concentration 270 nM). In outline: as §1
Test [18] relates to RARa:RXR (NR concentration 270 nM, RXRa partner concentration 90 nM). In outline: as §1
Test [19] concerns RARa homodimer (NR concentration 270 nM). Summed up: as §1
Test [20] deals with RARb:RXRa (NR concentration 270 nM, RXRa partner concentration 90 nM). Summed up:
as §1

Turning to CCTCGGAGGACAACAGGACGTCAGAGCTGCCAGA, the PBM binding z-score was 0.0455 in test [1]; -0.556 in [2]; -0.533 in test [3]; -0.881 in [4]; -0.769 in test [5]; -0.616 in [6]. The PBM binding z-score in test [7] was 0.187; in [8], -1.2; in [9], -0.952; in test [10], -1.19; in [11] it was -0.431; in test [12] it was -0.589. Moreover, the PBM binding z-score is -0.661 in [13]; -1.48 in test [14]; -0.0308 in test [15]; -0.587 in [16]; -0.482 in test [17]; -0.32 in test [18]. Moreover, the PBM binding z-score in test [19] is -0.489; in test [20], 0.92.
CCTACTGGGCCACGAAAGGTCATTGACTCAGTGA: the PBM binding z-score in [1] was 4.14; in [2], 5.29; in test [3] it was 4.5; in test [4], 4.65; in test [5], 0.406; in test [6], 5. Moreover, the PBM binding z-score in test [7] worked out at 4.93; in [8], 4.87; in test [9] it was 2.71; in test [10] it was 4.15; in test [11] it was 5.69; in [12] it was 5.8. For the same sequence, the PBM binding z-score in test [13] was 0.0683; in test [14] it was -0.677; in [15] it was 2.13; in test [16], 5.15; in test [17] it was 1.92; in [18], 5.49. Further, the figures for the PBM binding z-score in test [19] and in test [20] were 0.622 and 4.03, respectively.
TGTCAAAGTTCAAAGGTAACTTAAGTATCCACAC: the PBM binding z-score in [1] is 7.43; in [2], 6.57; in test [3], 4.91; in test [4], 5.29; in test [5], 1.88; in [6] it was 5.97. Besides, the PBM binding z-score in [7] is 9.03; in test [8], 7.64; in test [9] it was 5.83; in test [10], 7.46; in test [11] it was 0.229; in test [12], 4.39. Besides, the PBM binding z-score amounted to 1.49 in test [13]; 1.25 in [14]; 2.75 in test [15]; 5.84 in test [16]; 3.49 in [17]; 6.36 in [18]. The PBM binding z-score in test [19] came out at 1.36; in test [20], 5.23.
As for ACTAGTTGGTCAGCTGAGGTCACAAACAATTCGG, the PBM binding z-score in test [1] was 2.51; in test [2], 2.67; in test [3], 2.22; in [4], 3.43; in [5] it was 0.432; in [6], 3.72. Moreover, the PBM binding z-score is 1.41 in test [7]; 2.05 in test [8]; 0.167 in test [9]; 1.14 in test [10]; 1.09 in [11]; 2.67 in test [12]. Further, the PBM binding z-score in [13] was -0.0448; in [14] it was 0.681; in test [15] it was 2.75; in test [16], 5.42; in test [17] it was 1.38; in [18], 4.65. Moreover, the PBM binding z-score is 1.05 in test [19] and 3.53 in test [20].
As for ATCACTAGGTAAAGATAGTTCAGTGAATGCAAAT, the PBM binding z-score is 0.213 in test [1]; 3.82 in test [2]; 0.581 in test [3]; 0.654 in [4]; 0.171 in test [5]; 0.991 in test [6]. Further, the PBM binding z-score in test [7] was determined as 1.13; in [8] it was 0.685; in [9], 0.585; in [10], 0.404; in [11], 3.21; in [12] it was 2.54. The PBM binding z-score is 1.22 in [13]; 1.14 in test [14]; 0.795 in [15]; 1.02 in test [16]; 0.598 in [17]; 0.654 in test [18]. The results for the PBM binding z-score in test [19] and in test [20] were 1.19 and 0.635, respectively.
Take TAGCCTAGGTCATGGGCTAGTATACCACGCGAAC: the PBM binding z-score in test [1] was 4.37; in [2], 3.22; in test [3] it was -0.104; in [4], 1.86; in test [5] it was -0.806; in [6], 4.16. Besides, the PBM binding z-score turned out to be 3.61 in test [7]; 3.3 in test [8]; 0.951 in [9]; 2.07 in [10]; 1.15 in [11]; 3.37 in test [12]. Also, the PBM binding z-score is 0.577 in [13]; -0.926 in test [14]; 1.36 in [15]; 1.6 in test [16]; -0.606 in test [17]; 2.74 in test [18]. The PBM binding z-score is -0.439 in test [19] and 3.86 in test [20].
For the sequence CTACCAAGGTGAACAAGGTCGTTGTTTACTATTC, the PBM binding z-score was 1.24 in test [1]; 1.22 in [2]; -0.0325 in test [3]; 1.85 in test [4]; -0.465 in [5]; 2.46 in test [6]. The PBM binding z-score in test [7] was 0.787; in [8] it was 1.29; in [9] it was -0.0619; in test [10], 0.702; in test [11] it was 2.55; in test [12], 2.57. Moreover, the PBM binding z-score came out at 0.468 in test [13]; 0.107 in test [14]; 0.724 in [15]; 2.78 in [16]; 1.16 in test [17]; 2.27 in test [18]. Besides, the PBM binding z-score in test [19] was -0.486; in test [20], 2.
